The list shows a part of the results. Records with an inconclusive call do not appear. The source made the active and inactive calls. The call rests on the fitted dose curve; in most records, active means well fitted inhibition curve with a large enough effect; inconclusive means small, poorly fitted or top-dose-only effect; inactive means no such curve, though single readings can be large or run the other way.

This assay in a line: qHTS for Inhibitos of Bacillus subtilis Sfp phosphopantetheinyl transferase (PPTase): Chemistry Optimization Followup in B. Subtilis HM489. The conditions noted are these: B. subtilis HM489 (acpS-) growth, BacTiter-Glo, 5 h; series mostly up to 114 µM. An excerpt:
Phosphopantetheinyl transfer is a process essential to cellular viability and maintenance. Cellular permeable and stable compounds acting as PPTase inhibitors are anticipated to be antimicrobial agents in organisms with complimenting genotypes. […] This experiment evaluated a series of test compounds for antimicrobial activity with B. subtilis HM489 (genotype: acpS- and sfp+), a strain that contains a targeted lesion in the acpS locus and thus requires a functional Sfp gene product for viability. [Mootz HD, 2001] This strain is expected to be sensitized to cell-permeable Sfp inhibitors. NIH Chemical Genomics Center [NCGC] NIH Molecular Libraries Probe Centers Network [MLPCN] MLPCN Grant: MH083266-01 Assay Submitter (PI): Michael Burkart, University of California, San Diego
Innoculum preparation. Bacillus subtilis HM489 is maintained on lysogeny broth (LB) solidified by the addition of 1.5% w/v agar. Single colonies were used to LB medium (2 mL) and shaken overnight at 30 masculineC. In the morning, this culture (100 uL) was used to seed a fresh LB medium (10 mL) and was shaken at 30 masculineC until the culture OD600 reached 0.5. This culture was diluted 1:100 in fresh LB medium to provide the inoculum below. Bacterial susceptibility. LB medium (2 uL) is dispensed into wells of a sterile white 1536-well plate. Test compounds (23 nL) prepared as serial dilutions in DMSO are added to the plate by pintool transfer. Innoculum (2 uL) is added; the plates are covered with a vented Kalypsys assay lid and incubated at 30 masculineC. After 5 hrs, Bac-Titer Glo (4 uL; Promega Corp, Madison, WI) is added to the plates. They are incubated 10 minutes at room temperature and then the luminescence detected in a ViewLux multimodal plate reader.
A general note: Quantitative high-throughput screening tests each substance at several concentrations.
In the case of `Cc1cc(C)nc(NC(=S)N2CCN(c3ccc4nonc4c3)CC2)c1`, the Potency result was “inactive”.
`FC(F)(F)c1cccc(N2CCN(C(=S)Nc3ccncc3)CC2)c1`: the Potency was 59.1 µM (active).
Take `Cc1ccc(N2CCN(C(=S)Nc3cc(C)ccn3)CC2)cc1`: the Potency is 33.2 µM (active).
As for `Cc1cc(C)nc(NC(=S)N2CCN(c3ccc(Cl)cc3C(F)(F)F)CC2)c1`, the Potency is 10.5 µM (active).
For the molecule `COc1ccnc(NC(=S)N2CCN(c3ncc(C(F)(F)F)cc3Cl)CC2)c1`, the Potency is 11.8 µM (active).
Take `COc1cccc(NC(=S)N2CCN(c3ccccc3C(F)(F)F)CC2)n1`: the Potency was 23.5 µM (active).
For `Cc1cc(C)nc(NC(=S)N2CCN(c3cccc(C(F)(F)F)c3)CC2)c1`, the Potency was 33.2 µM (active).
With `COc1cccc(NC(=S)N2CCN(c3ccc(Cl)cc3Cl)CC2)n1`, the Potency entry is “inactive”.
Turning to `Cc1cc(C)nc(NC(=S)N2CCN(c3ccc(Cl)cc3F)CC2)c1`, the Potency was 23.5 µM (active).

These data come from PubChem BioAssay AID540353 (National Center for Advancing Translational Sciences (NCATS), 2011).
